Experimental data taken from PubChem BioAssay (NCATS).
Inconclusive results are not listed. The source made the active and inactive calls. Calls follow the shape of the dose curve; as a rule, active = well fitted curve in the direction sought with a large enough effect; inconclusive = small, poorly fitted or top-dose-only effect, or another doubt; inactive = no such curve, though single readings can be large; an effect the other way counts as inactive or inconclusive.

Tests used:
[1] = qHTS for Inhibitors of Plasmodium falciparum (DD2) proliferation (AID 504314);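 also: parasite DNA measured by SYBR Green fluorescence after red cell lysis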; conditions: P. falciparum Dd2 in erythrocytes, SYBR Green growth, 72 h; series mostly up to 1.12 µM
Summary of the method: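 Normalization used 0.29 uM artemisinin as full inhibition and DMSO as baseline. Parasitized erythrocytes were exposed to compounds for 72 h (37C, 5% CO2), then lysed with saponin/Triton buffer containing SYBR Green I.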

[2] = qHTS for Inhibitors of Plasmodium falciparum (7G8) proliferation (AID 504316); also: nearly all actives have a fitted effect of over 65% in size; also: potency is read from the fitted curve at half-maximal effect; conditions: P. falciparum 7G8 in erythrocytes, SYBR Green DNA, 72 h; series mostly up to 6.7 µM
Summary of the method: (§1)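 Parasite growth measured as SYBR Green DNA fluorescence (ex 485, em 535 nm) after overnight lysis following 72 h culture at 37 °C, 0.3% parasitemia, 2.5% hematocrit. Values normalized against DMSO and 0.29 uM artemisinin controls, with plate-stack correction.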

[3] = qHTS for Inhibitors of Plasmodium falciparum (HB3) proliferation (AID 504318); also: nearly all actives have a fitted effect of over 60% in size; also: potency is read from the fitted curve at half-maximal effect; conditions: P. falciparum HB3 in erythrocytes, SYBR Green DNA, 72 h; series mostly up to 7.21 µM
Summary of the method: as §1

[4] = qHTS for Inhibitors of Plasmodium falciparum (CP250) proliferation (AID 504320); conditions: P. falciparum CP250 in erythrocytes, SYBR Green DNA, 72 h; series mostly up to 6.7 µM
Summary of the method: as §1

Measured: Potency

CC1(OC(=O)C2CCCC2)C(=O)C=C2C=C(c3ccsc3)N(c3ccc(CO)cc3)C=C2C1=O (stereo not drawn)
inactive: [1] | [2] | [3] | [4]

C=CCN1C=C2C(=O)C(C)(OC(=O)CC)C(=O)C=C2C=C1CCCC (stereo not drawn)
inactive: [1] | [2] | [3] | [4]

CCCCc1nc2c(c3c1C[C@H](C)OC3)CN(S(=O)(=O)c1c(C)noc1C)CC2
inactive: [1] | [2] | [3]

CCN1C(=O)N(C)[C@@H](c2ccccc2)C(C(C)=O)=C1C
inactive: [1] | [2] | [3] | [4]

COC(=O)C1=C(C)N(Cc2ccco2)C(=O)N[C@@H]1c1ccco1
inactive: [1] | [2] | [3] | [4]

COC(=O)C1=C(C(=O)OC)[C@@H]2N(C)c3ccc(OC)cc3[C@@]23C[C@@H](C(=O)OC)N(S(=O)(=O)c2ccc(Br)cc2)C3=N1
active: [2] 1510 nM
inactive: [1]

CCOC(=O)NN=C1C[C@@H](O)[C@@H](O)[C@@H]2[C@H]3C(=O)N(CC)C(=O)[C@@H]3CC[C@@H]12
inactive: [1] | [2] | [3] | [4]

CCCCC1=CC2=CC(=O)C(C)(OC(=O)CC)C(=O)C2=CN1CCCCO (stereo not drawn)
inactive: [1] | [2] | [3] | [4]

C=CCN1c2ccccc2[C@]23C[C@@H](C(=O)OC)N(S(=O)(=O)c4ccc(Br)cc4)C2=NC(C(=O)OC)=C(C(=O)OC)[C@H]13
inactive: [1] | [2]

COC(=O)N[C@@H](c1ccccc1)[C@]1(C(=O)OC)CCCC1=O
inactive: [1] | [2] | [3] | [4]

CCCCC1=CC2=CC(=O)C(C)(OC(=O)CC)C(=O)C2=CN1CCOC (stereo not drawn)
inactive: [1] | [2] | [3] | [4]

C=CCN1c2ccccc2[C@]23C[C@@H](C(=O)OC)N(C(=O)COCc4ccccc4)C2=NC(C(=O)OC)=C(C(=O)OC)[C@H]13
inactive: [1] | [2] | [3] | [4]

COC(=O)CCCC1=CC2=CC(=O)C(C)(OC(=O)c3cccs3)C(=O)C2=CN1Cc1ccccc1 (stereo not drawn)
inactive: [1] | [2] | [3] | [4]

COC(=O)N1C(C)=Cc2ccccc2C1C/C(C)=C/C(C)=O (stereo not drawn)
inactive: [1] | [2] | [3] | [4]

CC#CCN1c2ccccc2[C@]23C[C@@H](C(=O)OC)N(C(=O)c4cc(C)oc4C)C2=NC(C(=O)OC)=C(C(=O)OC)[C@H]13
active: [2] 1510 nM
inactive: [1]

CCCCC1=CC2=CC(=O)C(C)(OC(=O)CC)C(=O)C2=CN1Cc1ccc2c(c1)OCO2 (stereo not drawn)
inactive: [1] | [2] | [3] | [4]

CCCCc1nc2c(c3c1C[C@H](C)OC3)CN(C(=O)Nc1cccc(C#N)c1)CC2
inactive: [1] | [2] | [3]

CCOC(=O)CN1C(=O)N[C@@H](c2cccc(C(F)(F)F)c2)[C@@H](C(=O)OC)[C@H]1C
inactive: [1] | [2] | [3]

COC(=O)C1=C(C(=O)OC)[C@@H]2N(Cc3ccccc3)c3ccccc3[C@@]23C[C@@H](C(=O)OC)N(S(=O)(=O)c2ccc([N+](=O)[O-])cc2)C3=N1
inactive: [1]
active: [2] 1690 nM | [3] 1900 nM

CCCCC1=CC2=C(c3ccco3)C(=O)C(C)(OC(=O)c3ccc(OC)cc3)C(=O)C2=CN1C1CCCC1 (stereo not drawn)
inactive: [1] | [2] | [3] | [4]

COC(=O)C1=C(C(=O)OC)[C@@H]2Nc3ccccc3[C@@]23C[C@@H](C(=O)OC)N=C3N1
inactive: [1] | [2] | [3] | [4]

CCCCC1=CC2=CC(=O)C(C)(OC(=O)CC)C(=O)C2=CN1c1ccncc1 (stereo not drawn)
inactive: [1] | [2] | [3] | [4]

COC/C=C/C1=CC2=CC(=O)C(C)(OC(=O)c3cnc4ccccc4n3)C(=O)C2=CN1C1CCCC1 (stereo not drawn)
inactive: [1] | [2] | [3]

COC(=O)C1=C(C(=O)OC)[C@@H]2Nc3ccccc3[C@@]23C[C@@H](C(=O)OC)N(S(=O)(=O)c2c(C)noc2C)C3=N1
inactive: [1] | [2] | [3]

COC(=O)CCC(=O)OC1(C)C(=O)C=C2C=C(C3CC3)N(C3CCCCC3)C=C2C1=O (stereo not drawn)
inactive: [1] | [2] | [3]

COC(=O)CCCC1=CC2=CC(=O)C(C)(OC(=O)CCc3ccccc3)C(=O)C2=CO1 (stereo not drawn)
inactive: [1] | [2] | [3] | [4]

COC(=O)CCCC1=CC2=C(c3ccccc3)C(=O)C(C)(OC(=O)C3CCCC3)C(=O)C2=CN1CC(C)C (stereo not drawn)
inactive: [1] | [2] | [3]

CC1(OC(=O)CCc2ccccc2)C(=O)C=C2C=C(c3ccc(C#N)cc3)N(c3ccccc3)C=C2C1=O (stereo not drawn)
inactive: [1] | [2] | [3] | [4]
